Data as given in the supplement of paper PMC11732987, “Enantioselective OTUD7B fragment discovery through chemoproteomics screening and high-throughput optimisation” (Communications Chemistry, 2025).

Assays:
Test in all cases: log2 ratio of Biotin-Ahx-Ub-VS probe labelling (fragment/DMSO); higher = less target engagement (more negative = stronger competition), active = hit call of the paper (q ≤ 0.05, log2 ratio ≤ -1)
Details in all cases: compound concentration: 200 uM; treatment time: 3 h
OTUD6B = molecular target: T1, OTUD6B (UniProt Q8N6M0)
T1 sequence (whole entry): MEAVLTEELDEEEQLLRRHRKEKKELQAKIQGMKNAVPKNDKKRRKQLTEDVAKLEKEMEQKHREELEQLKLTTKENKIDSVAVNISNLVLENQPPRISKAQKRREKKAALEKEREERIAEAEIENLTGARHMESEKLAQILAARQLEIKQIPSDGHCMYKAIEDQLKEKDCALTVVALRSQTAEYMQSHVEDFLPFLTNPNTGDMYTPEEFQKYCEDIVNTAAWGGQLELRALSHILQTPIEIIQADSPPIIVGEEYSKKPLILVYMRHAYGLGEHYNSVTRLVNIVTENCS
Summary of the method: (§1)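 The table lists average log2 ratios of fragment over vehicle, from an unpaired t-test on global-median-normalised Spectronaut label-free quantities. Proteins with ≥2 unique peptides were used. Samples were HEK293T lysate (495 µg) treated in triplicate with fragment at 200 µM or vehicle for 3 h, then with Biotin-Ahx-Ub-VS (0.5 µM final) for 1 h, with labelled DUBs NeutrAvidin-enriched and run by diaPASEF LC-MS/MS.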

OTUD7B = molecular target: T2, OTUD7B (UniProt Q6GQQ9)
T2 sequence (whole entry): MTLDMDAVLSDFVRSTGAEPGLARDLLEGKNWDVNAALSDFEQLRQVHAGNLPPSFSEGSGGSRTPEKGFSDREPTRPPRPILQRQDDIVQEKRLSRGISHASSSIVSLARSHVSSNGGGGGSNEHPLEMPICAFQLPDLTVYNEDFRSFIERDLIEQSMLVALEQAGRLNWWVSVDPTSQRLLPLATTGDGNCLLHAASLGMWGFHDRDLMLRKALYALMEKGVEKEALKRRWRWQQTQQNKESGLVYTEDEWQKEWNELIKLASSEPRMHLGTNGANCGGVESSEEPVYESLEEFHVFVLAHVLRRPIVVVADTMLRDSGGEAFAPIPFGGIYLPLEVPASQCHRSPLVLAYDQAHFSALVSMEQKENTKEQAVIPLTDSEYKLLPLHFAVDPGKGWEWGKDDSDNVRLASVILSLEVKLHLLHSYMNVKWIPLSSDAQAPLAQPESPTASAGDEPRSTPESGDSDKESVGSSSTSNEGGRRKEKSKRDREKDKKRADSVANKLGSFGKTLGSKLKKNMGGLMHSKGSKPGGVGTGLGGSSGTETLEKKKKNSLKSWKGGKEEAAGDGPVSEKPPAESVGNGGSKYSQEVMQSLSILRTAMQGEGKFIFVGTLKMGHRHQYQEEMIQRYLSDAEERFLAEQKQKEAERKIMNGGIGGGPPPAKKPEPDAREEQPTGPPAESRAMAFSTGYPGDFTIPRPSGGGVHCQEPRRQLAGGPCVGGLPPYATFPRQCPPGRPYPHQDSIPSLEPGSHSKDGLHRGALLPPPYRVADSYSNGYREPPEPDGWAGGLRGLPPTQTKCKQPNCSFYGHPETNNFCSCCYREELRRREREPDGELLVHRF
Summary of the method: as §1

PRPF8 = PRPF8 (UniProt Q6P2Q9)
Summary of the method: as §1

PSMD7 = molecular target: T3, PSMD7 (UniProt P51665)
T3 sequence (whole entry): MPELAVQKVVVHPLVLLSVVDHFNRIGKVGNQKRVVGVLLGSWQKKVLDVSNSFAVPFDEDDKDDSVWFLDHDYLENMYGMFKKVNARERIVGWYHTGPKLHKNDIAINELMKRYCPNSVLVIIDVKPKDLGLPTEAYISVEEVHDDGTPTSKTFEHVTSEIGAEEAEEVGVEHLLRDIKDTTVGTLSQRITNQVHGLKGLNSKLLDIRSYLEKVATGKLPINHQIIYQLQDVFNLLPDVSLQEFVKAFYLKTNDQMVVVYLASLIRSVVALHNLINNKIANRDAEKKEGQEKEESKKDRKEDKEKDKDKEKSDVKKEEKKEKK
Summary of the method: as §1

UCHL1 = UCHL1 (UniProt P09936)
Summary of the method: as §1

UCHL3 = molecular target: T4, UCHL3 (UniProt P15374)
T4 sequence (whole entry): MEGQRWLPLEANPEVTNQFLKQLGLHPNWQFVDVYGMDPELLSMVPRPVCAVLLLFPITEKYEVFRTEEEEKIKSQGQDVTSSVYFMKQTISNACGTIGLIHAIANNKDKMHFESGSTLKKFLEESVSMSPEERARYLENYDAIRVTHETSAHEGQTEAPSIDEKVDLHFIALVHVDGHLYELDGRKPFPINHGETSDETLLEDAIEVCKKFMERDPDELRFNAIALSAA
Summary of the method: as §1

UCHL5 = molecular target: T5, UCHL5 (UniProt Q9Y5K5)
T5 sequence (whole entry): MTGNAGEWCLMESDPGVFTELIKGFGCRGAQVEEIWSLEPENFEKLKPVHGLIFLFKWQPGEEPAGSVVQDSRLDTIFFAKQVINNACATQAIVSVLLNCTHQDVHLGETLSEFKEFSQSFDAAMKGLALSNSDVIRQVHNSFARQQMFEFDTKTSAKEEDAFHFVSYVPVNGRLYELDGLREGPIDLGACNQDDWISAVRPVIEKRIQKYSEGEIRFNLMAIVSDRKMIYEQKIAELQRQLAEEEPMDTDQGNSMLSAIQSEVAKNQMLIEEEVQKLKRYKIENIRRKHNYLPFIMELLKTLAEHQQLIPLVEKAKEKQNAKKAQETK
Summary of the method: as §1

USP10 = USP10 (UniProt Q14694)
Summary of the method: as §1

USP15 = molecular target: T6, USP15 (UniProt Q9Y4E8)
T6 sequence (whole entry): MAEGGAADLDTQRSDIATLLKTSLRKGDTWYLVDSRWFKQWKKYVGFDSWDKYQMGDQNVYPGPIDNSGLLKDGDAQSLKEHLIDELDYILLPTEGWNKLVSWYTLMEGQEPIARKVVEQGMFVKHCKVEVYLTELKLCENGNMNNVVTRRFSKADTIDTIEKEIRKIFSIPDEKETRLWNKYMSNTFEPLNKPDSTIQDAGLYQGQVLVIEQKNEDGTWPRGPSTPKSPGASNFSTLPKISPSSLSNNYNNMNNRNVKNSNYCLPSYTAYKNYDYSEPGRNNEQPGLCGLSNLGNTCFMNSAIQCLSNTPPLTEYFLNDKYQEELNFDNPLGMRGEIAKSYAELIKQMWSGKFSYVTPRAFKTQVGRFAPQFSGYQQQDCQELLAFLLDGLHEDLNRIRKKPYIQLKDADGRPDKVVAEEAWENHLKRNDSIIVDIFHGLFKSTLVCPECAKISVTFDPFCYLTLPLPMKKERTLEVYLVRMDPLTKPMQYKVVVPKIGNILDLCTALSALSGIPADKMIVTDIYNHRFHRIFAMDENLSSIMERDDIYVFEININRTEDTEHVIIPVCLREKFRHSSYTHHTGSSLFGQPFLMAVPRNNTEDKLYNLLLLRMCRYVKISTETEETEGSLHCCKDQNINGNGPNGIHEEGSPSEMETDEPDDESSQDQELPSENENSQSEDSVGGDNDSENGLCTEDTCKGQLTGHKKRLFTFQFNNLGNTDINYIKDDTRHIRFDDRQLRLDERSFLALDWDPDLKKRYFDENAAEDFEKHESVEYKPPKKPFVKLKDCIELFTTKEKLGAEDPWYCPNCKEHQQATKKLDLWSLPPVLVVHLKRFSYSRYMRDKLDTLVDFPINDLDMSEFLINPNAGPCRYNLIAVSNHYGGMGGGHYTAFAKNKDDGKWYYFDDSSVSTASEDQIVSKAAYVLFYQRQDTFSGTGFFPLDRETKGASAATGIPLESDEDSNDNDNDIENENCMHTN
Summary of the method: as §1

USP16 = USP16 (UniProt Q9Y5T5)
Summary of the method: as §1

Measured: log2 ratio of Biotin-Ahx-Ub-VS probe labelling

USP10, sequence (Q14694 whole entry): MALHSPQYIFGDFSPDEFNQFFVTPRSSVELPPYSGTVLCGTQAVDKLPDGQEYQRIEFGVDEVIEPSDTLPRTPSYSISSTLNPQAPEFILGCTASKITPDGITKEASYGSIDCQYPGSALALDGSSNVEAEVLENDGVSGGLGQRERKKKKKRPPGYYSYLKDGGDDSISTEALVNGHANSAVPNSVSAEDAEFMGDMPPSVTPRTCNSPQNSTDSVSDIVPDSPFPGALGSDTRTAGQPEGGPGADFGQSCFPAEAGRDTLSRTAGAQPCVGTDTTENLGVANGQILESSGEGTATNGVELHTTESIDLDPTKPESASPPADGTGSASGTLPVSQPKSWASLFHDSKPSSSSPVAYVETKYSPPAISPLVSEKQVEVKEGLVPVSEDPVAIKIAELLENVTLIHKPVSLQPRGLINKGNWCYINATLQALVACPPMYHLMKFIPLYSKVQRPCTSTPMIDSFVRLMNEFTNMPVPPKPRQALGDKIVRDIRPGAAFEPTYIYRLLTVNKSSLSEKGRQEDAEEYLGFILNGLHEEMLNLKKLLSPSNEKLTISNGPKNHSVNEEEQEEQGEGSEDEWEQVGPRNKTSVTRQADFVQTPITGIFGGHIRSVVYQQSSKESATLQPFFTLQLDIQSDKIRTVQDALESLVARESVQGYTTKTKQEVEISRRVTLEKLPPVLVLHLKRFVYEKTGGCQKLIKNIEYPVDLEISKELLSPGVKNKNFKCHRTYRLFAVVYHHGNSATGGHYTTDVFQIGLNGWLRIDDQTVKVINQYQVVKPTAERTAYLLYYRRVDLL
UCHL1, sequence (P09936 whole entry, looked up): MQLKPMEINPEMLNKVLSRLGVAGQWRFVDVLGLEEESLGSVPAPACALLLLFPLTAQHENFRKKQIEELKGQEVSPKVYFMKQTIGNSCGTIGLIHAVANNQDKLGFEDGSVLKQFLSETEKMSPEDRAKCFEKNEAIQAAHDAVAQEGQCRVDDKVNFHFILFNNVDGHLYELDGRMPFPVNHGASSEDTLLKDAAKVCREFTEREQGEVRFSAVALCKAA
USP16, sequence (Q9Y5T5 whole entry, looked up): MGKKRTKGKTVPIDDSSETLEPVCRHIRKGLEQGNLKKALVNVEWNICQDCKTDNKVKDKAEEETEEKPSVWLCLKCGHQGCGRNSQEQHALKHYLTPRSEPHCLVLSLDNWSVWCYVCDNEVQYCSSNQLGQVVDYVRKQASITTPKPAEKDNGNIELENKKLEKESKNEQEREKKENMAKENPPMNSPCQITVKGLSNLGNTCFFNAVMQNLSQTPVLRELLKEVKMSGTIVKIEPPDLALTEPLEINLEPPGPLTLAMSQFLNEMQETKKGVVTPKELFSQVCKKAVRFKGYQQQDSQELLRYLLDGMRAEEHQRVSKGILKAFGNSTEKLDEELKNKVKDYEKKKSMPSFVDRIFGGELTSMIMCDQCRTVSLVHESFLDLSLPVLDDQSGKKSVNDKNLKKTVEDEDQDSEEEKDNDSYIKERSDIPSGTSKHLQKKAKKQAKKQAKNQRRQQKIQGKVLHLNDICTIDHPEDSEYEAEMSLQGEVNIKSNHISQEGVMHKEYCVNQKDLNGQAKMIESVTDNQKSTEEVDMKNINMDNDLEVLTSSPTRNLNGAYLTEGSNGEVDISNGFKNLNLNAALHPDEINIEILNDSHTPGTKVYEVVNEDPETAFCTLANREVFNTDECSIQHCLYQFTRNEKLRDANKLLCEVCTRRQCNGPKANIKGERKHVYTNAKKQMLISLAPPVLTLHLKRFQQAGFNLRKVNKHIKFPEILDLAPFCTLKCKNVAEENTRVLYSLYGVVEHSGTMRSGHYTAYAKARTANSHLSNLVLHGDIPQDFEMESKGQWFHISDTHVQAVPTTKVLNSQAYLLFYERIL

CCN1C(=O)C2CN(C(=O)CCl)CCN2C1=O (stereo not given)
inactive: OTUD6B -0.0446 | OTUD7B -0.649 | PRPF8 0.0726 | PSMD7 0.0575 | UCHL3 0.629 | UCHL5 -0.0935 | USP10 -0.0852 | USP15 -0.265 | USP16 -0.656
active: UCHL1 -1.56
